{"source": "PubChem BioAssay (Tox21)", "note": "Inconclusive results are not listed. Active and inactive are the calls of the source. Calls follow the shape of the dose curve; as a rule, active = well fitted cell-killing curve with a large enough effect in the repeat runs; inconclusive = weak or mixed curves; inactive = flat fitted curve, though single readings scatter. % is scaled to controls: 0 for no effect and ±100 for the full control effect."}
{"experiment": "qHTS RealTime-Glo MT Cell Viability Assay in HepG2 cells - 16 hour (AID 1224885); also: nearly all actives have a fitted effect of over 50% in size", "conditions": "RealTime-Glo luminescence; series mostly up to 76.8 µM", "excerpt": "U.S. Tox21 Program National Center for Advancing Translational Sciences [NCATS] NIH Chemical Genomics Center [NCGC] U.S. Environmental Protection Agency [EPA] National Institutes of Environmental Health Sciences [NIEHS] National Toxicology Program [NTP] U.S. Food and Drug Administration [FDA] Tox21 Assay Overview: Measure of cell viability is critical in the cell-base assay. Analysis of cell viability is necessary for the characterization of cell responses to cytotoxic drugs and environmental stress. A RealTime-Glo MT Cell Viability Assay to monitor cell viability in real time of continues cell culture during 40 hours of compound treatment was used to screen Tox21 10K library compounds in HepG2 cells. The RealTime-Glo MT Cell Viability Assay is a nonlytic, homogeneous, bioluminescent method to measure cell viability in real time using a simple, plate-based method. The assay involves adding NanoLuc luciferase and a cell-permeant prosubstrate to cells in culture. Viable cells reduce the proprietary prosubstrate to generate a substrate for NanoLuc luciferase. This substrate diffuses from cells into the surrounding culture medium, where it is rapidly used by the NanoLuc Enzyme to produce a luminescent signal. The signal correlates with the number of viable cells, making the assay well suited for cytotoxicity studies.\nTox21 Assay Protocol Summary: The mixture of HepG2 cell suspension and reagents were dispensed at 600cells/6 ul/well in 1536-well tissue culture treated black solid bottom plates using a Multidrop dispenser. After the assay plates were incubated at a 37 C/5% CO2 incubator for 5 hours, 23 nL of compounds dissolved in DMSO, positive and negative controls was transferred to the assay plate by a pintool work station. The plates were incubated at 37 C for 40 hours. The luminescence intensity were measured at 0h, 8h, 16h, 24h, 32h and 40h time points using ViewLux plate reader during compound treatment."}
{"molecule": "CCN(CC)CCNC(=O)COc1ccc(Cl)cc1", "outcome": "inactive"}
{"molecule": "CCN(CCCc1ccccc1)CCCc1ccccc1", "outcome": "inactive"}
{"molecule": "CCCCCOc1ccc(C2SC(=O)NC2=O)cc1OCC", "note": "(stereo not given)", "outcome": "inactive"}
{"molecule": "CCc1cc(Cl)c(OC)c(C(=O)NC[C@@H]2CCCN2CC)c1O", "outcome": "inactive"}
{"molecule": "CN(C)CC[C@@H](c1ccc(Cl)cc1)c1ccccn1", "outcome": "inactive"}
{"molecule": "CC(C)CCCCCCc1ccc(OCCOCCO)cc1", "outcome": "inactive"}
{"molecule": "CC(=O)OC(C)OC(C)=O", "outcome": "inactive"}
{"molecule": "Cc1cc2c(s1)Nc1ccccc1N=C2N1CCN(C)CC1", "outcome": "inactive"}
{"molecule": "CC(C)(CO)[C@@H](O)C(=O)NCCC(=O)O", "outcome": "inactive"}
{"molecule": "CC(=O)N[C@@H](CC(C)C)C(=O)O", "outcome": "inactive"}
{"molecule": "C=CC(C)(O)CC/C=C(\\C)CCC=C(C)C", "note": "(stereo not given)", "outcome": "inactive"}
{"molecule": "COc1ccccc1N1CCN(CCCNc2cc(=O)n(C)c(=O)n2C)CC1", "outcome": "inactive"}
{"molecule": "CC(C)NC[C@@H](O)COc1cccc2ccccc12", "outcome": "inactive"}
{"molecule": "COc1nc(C)nc(NC(=O)NS(=O)(=O)c2ccccc2OCCCl)n1", "outcome": "inactive"}
{"molecule": "CN1CCN(N)CC1", "outcome": "inactive"}
{"molecule": "CCN[C@H]1CN(CCCOC)S(=O)(=O)c2sc(S(N)(=O)=O)cc21", "outcome": "inactive"}
{"molecule": "CN(C)Cc1ccccc1", "outcome": "inactive"}
{"molecule": "C=CC1CO1", "note": "(stereo not given)", "outcome": "inactive"}
{"molecule": "O=CCCc1ccccc1", "outcome": "inactive"}
{"molecule": "CC1=CC(=O)CC(C)(C)C1=O", "outcome": "inactive"}
{"molecule": "CCCCCCCCOC(=O)CCCCCCCCC(=O)OCCCCCCCC", "outcome": "inactive"}
{"molecule": "O=C(O)CN(CCN(CC(=O)O)CC(=O)O)CCN(CC(=O)O)CC(=O)O", "activity change, negative = cytotoxic": "-0.409% [at 15.8 µM] (inactive)"}
{"molecule": "CCCCNCCCC", "outcome": "inactive"}
{"molecule": "CCOC(=O)CS", "outcome": "inactive"}
{"molecule": "CCc1cc2cc(OC)c(OC)cc2c(Cc2ccccc2)n1", "outcome": "inactive"}
{"molecule": "CCCCCCCOC(=O)CCC", "outcome": "inactive"}
{"molecule": "CN1CCN(C2=Nc3cc(F)ccc3Cc3ccccc32)CC1", "outcome": "inactive"}
{"molecule": "O=C1CCCCCCCCCCC(=O)OCCO1", "outcome": "inactive"}
{"molecule": "Cc1ncc(CO)c(CN)c1O", "outcome": "inactive"}
{"molecule": "O=C1CCN(c2ccccc2)N1", "outcome": "inactive"}
{"molecule": "CCCCc1ccc2nc(NC(=O)OC)[nH]c2c1", "outcome": "inactive"}
{"molecule": "Cc1nnc(SCC2=C(C(=O)O)N3C(=O)[C@@H](NC(=O)Cn4cnnn4)[C@H]3SC2)s1", "outcome": "inactive"}
{"molecule": "CN1CCN(c2c(F)cc3c(=O)c(C(=O)O)cn(CCF)c3c2F)CC1", "outcome": "inactive"}
{"molecule": "Cc1cc2nc(N)sc2cc1C", "outcome": "inactive"}
{"molecule": "CC/C=C\\CCOC(=O)C(C)C", "outcome": "inactive"}
{"molecule": "NCCC(O)(P(=O)(O)O)P(=O)(O)O", "outcome": "inactive"}
{"molecule": "NC(Cc1ccc(F)cc1)C(=O)O", "note": "(stereo not given)", "activity change, negative = cytotoxic": "2.23% [at 6.97 µM] (inactive)"}
{"molecule": "COC(=O)N[C@H](C(=O)N[C@@H](Cc1ccccc1)[C@@H](O)CN(Cc1ccc(-c2ccccn2)cc1)NC(=O)[C@@H](NC(=O)OC)C(C)(C)C)C(C)(C)C", "outcome": "inactive"}
{"molecule": "O=C1N(c2ccccc2)c2ccccc2C1(Cc1ccncc1)Cc1ccncc1", "outcome": "inactive"}
{"molecule": "CCC(=O)c1ccc2c(c1)N(CCCN(C)C)c1ccccc1S2", "outcome": "inactive"}
